Bioassay records (PubChem)
Most compounds without a hit are left out; they make up all but 2.9% or so of the library.
Rtt109 Vps75: inhibitors of Candida albicans Rtt109/Vps75 histone acetyltransferase | inhibition, % at 34.9 µM | Q5AAJ8 | purified Rtt109/Vps75, ThioGlo CoA-SH fluorescence, 4 h | 330,000 tested, 0.16% active;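 active = inhibition of at least 50% in every replicate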
Myeloid diff 2: compounds promoting myeloid differentiation; ER-HoxA9 myeloid progenitors, lysozyme-GFP differentiation, flow cytometry; calls only at 10 µM; 360,000 tested, 1% active; AID 624256;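 active = normalized GFP-positive differentiation at or above the plate's own cutoff, the solvent-only control mean plus 3 SD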;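 also: cells exposed to compound for four days before flow analysis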
ABHD5 PLIN5 PPI: blocks binding of human ABHD5 to perilipin-5; Q00G26+Q8WTS1; Split G. princeps luciferase complementation, luminescence, 4 h; inhibition, % at 4 µM; 360,000 tested, 0.78% active; AID 602281;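 active = inhibition above the mean inhibition across every tested compound plus 3 SD, cut at about 22% in these data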;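 also: 0% = DMSO only wells and the 100% control is not disclosed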
DAGLB inhibitor: blocks human DAGLB lipase activity | Q8NCG7 | HEK293T DAGLB membrane lysate, EnzChek fluorogenic substrate | inhibition, % at 5.17 µM | 340,000 tested, 0.059% active | AID 504411; in the data active = inhibition above about 34%;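 also: 0% = enzyme with vehicle and 100% = wells lacking enzyme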
Cardio protect: protects H9c2 cardiomyocytes from peroxide injury; H2O2 injury protection, ATPLite, 2 h; protection from H2O2 cell death, % at 20 µM; 360,000 tested, 0.63% active; AID 588492;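 active = compounds giving at least 50% protection of heart cells from peroxide-induced death in the single-dose screen, raw or plate-pattern-corrected value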;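 also: 0% = DMSO wells with peroxide and 100% = DMSO wells without peroxide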
HGIII-sPLA2 inh: Blocks human group III sPLA2 activity | 370,000 tested, 0.56% active | AID 743126 | inhibition, % at 12.2 µM | Q9NZ20 | QFRET BODIPY PC-A2 liposome hydrolysis, fluorescence;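 active = inhibition above mean plus 3 SD of compounds lying within the high and low control bounds, cut at about 19% in these data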;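 also: 0% = median of test compound wells and 100% = no enzyme DMSO wells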
Target sequence (Q9NZ20 whole entry, looked up): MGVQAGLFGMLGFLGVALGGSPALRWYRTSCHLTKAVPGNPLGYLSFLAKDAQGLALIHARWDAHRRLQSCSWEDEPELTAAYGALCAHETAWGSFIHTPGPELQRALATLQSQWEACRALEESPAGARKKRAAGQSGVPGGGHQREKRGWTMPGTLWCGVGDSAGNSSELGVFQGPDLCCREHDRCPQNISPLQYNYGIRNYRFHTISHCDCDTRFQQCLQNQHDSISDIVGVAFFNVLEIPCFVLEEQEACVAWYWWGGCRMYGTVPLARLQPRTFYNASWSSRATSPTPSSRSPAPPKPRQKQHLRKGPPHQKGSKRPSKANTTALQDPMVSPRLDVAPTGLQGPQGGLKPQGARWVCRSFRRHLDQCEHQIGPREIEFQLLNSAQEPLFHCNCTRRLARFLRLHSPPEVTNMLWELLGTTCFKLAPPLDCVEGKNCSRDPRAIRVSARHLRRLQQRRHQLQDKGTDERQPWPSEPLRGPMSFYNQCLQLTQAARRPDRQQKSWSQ
Myeloid diff: myeloid differentiation induction | AID 651706 | shares compounds with Myeloid diff 2 | 2,300 tested, 2% active | ER-HoxA9 myeloid progenitors, GFP/Mac1 double-positive flow | calls only;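 active = share of green or green-and-red cells above 9 and 9% in run 1 or 4 and 3% in run 2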
GFP autofluor: compound fluorescence in myeloid differentiation counter-screen; AID 651707; fluorescence response, % (no concentration beside the values); shares compounds with Myeloid diff 2; ER-HoxA9 myeloid progenitors, no estrogen, GFP autofluorescence flow cytometry; vehicle wells 0%, positive control 100%; 2,300 tested, 7.4% active;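 active = over 5% cells positive for green fluorescent reporter, or over 2% positive for both it and APC stain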;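 also: range taken on the double positive population between DMSO and positive control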
An asterisk follows results filed as active; i = inactive; nt = no result given; + = active, no number.

SMILES | Rtt109 Vps75 | Myeloid diff 2 | ABHD5 PLIN5 PPI | DAGLB inhibitor | Cardio protect | HGIII-sPLA2 inh | Myeloid diff | GFP autofluor
O=C1c2ccccc2C(=O)C1Cc1cccc2ccccc12 | -1.0 | i | -19.1 | 5.1 | 0.6 | -9.7 | i | 0.0
CCCC[n+]1ccn(C2=C([O-])c3ccccc3C(=O)/C2=N\S(=O)(=O)c2ccc(Br)cc2)c1 | -1.9 | i | 3.3 | 12.3 | -26.7 | -6.7 | i | 0.5
CC(C)(C)CNC(=O)C1(C)CCN1C(=O)C1(c2ccccc2)CC1 (stereo unspecified) | nt | i | 3.2 | nt | 14.1 | 5.8 | nt | nt
CN(CC(=O)Nc1ccc(Cl)c(C(F)(F)F)c1)C(=O)C1CCN(C(=O)c2ccc(Cl)cc2)CC1 | 5.3 | i | 9.5 | 1.6 | -7.7 | -18.6 | nt | nt
CCOC(=O)N1CCN(C(=O)COc2ccc(Br)cc2Cl)CC1 | 4.4 | i | -1.5 | -2.8 | -3.2 | 1.5 | nt | nt
CN(C)CCN1CCc2ccccc21 | 8.7 | + | 12.9 | 2.3 | 5.6 | -3.5 | i | 0.0
Cc1cccc(NC(=O)CSc2nnc(CNC(=O)c3ccc(S(=O)(=O)N(C)C)cc3)n2-c2cccc(C)c2)c1 | -2.1 | i | -1.3 | -1.8 | 2.6 | -34.2 | nt | nt
O=C1NCCN1c1ccc(CN2CCN(C3CCCCC3)C(CCO)C2)cc1 (stereo unspecified) | 15.2 | i | 10.0 | 4.9 | 1.5 | 6.0 | i | 0.0
CCCCCCCC(=O)NNC(=O)c1ccc(F)cc1 | 13.1 | i | 5.8 | -6.2 | 3.8 | -4.1 | i | 0.7
CN1CCN(CCCNc2nc3ccccc3c3nc(-c4ccccc4)nn23)CC1 | 3.0 | i | 12.6 | 1.6 | 29.0 | -2.2 | nt | nt
Cc1ccc(S(=O)(=O)N(C)C[C@@H]2OCc3cn(nn3)CCCC(=O)N([C@@H](C)CO)C[C@H]2C)cc1 | nt | i | 11.7 | -1.2 | -0.1 | 12.6 | i | 0.2
O=C(CSc1nc(-c2ccccc2)c(-c2ccccc2)[nH]1)NCC1CCCO1 (stereo unspecified) | -2.3 | i | 1.1 | -0.6 | 5.4 | 5.9 | nt | nt
Cc1ccc(S(=O)(=O)N(CC(=O)N(C)C)c2cccc([N+](=O)[O-])c2)cc1 | -6.9 | + | 2.2 | 1.0 | -4.2 | 1.8 | i | 0.0
OCC[C@H]1NCc2cc(CO)cc(-c3ccccc3)c21 | -0.8 | i | -2.6 | -3.1 | 4.0 | -11.8 | i | 0.7
COc1ccc(NC(=O)CN(C)C(=O)CCNC(=O)c2ccccc2OC)cc1 | -10.2 | i | 12.0 | -2.8 | -2.8 | -5.5 | nt | nt
Cn1c2ccccc2c2cnn(CC(=O)Nc3ccccc3Br)c(=O)c21 | -2.2 | i | 1.4 | -3.7 | 1.3 | 2.1 | nt | nt
COC(=O)COc1ccc(S(=O)(=O)Nc2ccc3c(c2)OCO3)cc1 | 12.0 | i | 4.4 | -0.2 | -11.7 | 7.6 | nt | nt
Cn1c(=O)c2[nH]c(NN=Cc3ccc(F)cc3)nc2n(C)c1=O | 3.7 | i | -1.5 | 1.7 | 20.2 | -3.4 | nt | nt
CC(=O)Oc1ccc(N(C(C)=O)S(=O)(=O)c2ccc(Cl)cc2)c2ccccc12 | -3.4 | i | 3.1 | 3.2 | -17.9 | -25.2 | nt | nt
CCN(CC(=O)Nc1c(F)cccc1F)C(=O)CSCC(=O)Nc1cccc(C)c1 | 6.2 | i | -2.2 | -0.7 | 2.6 | 0.3 | nt | nt
CCn1c(=O)c(C(=O)NCc2cccnc2)c(O)c2ccccc21 | -0.4 | i | 3.1 | 4.1 | -2.6 | 3.1 | i | 0.2
C=CCNc1nc2c(c(=O)n(C)c(=O)n2C)n1Cc1ccc(F)cc1 | -4.0 | i | -3.1 | 0.1 | -9.8 | 2.0 | i | 0.6
Cc1ccc(CNC(=O)C(=O)NCC2OCCN2C(=O)c2cccs2)cc1 (stereo unspecified) | 0.4 | + | 1.5 | 2.1 | 1.1 | 9.0 | i | 0.0
CC12CS(=O)(=O)CC1SC(=S)N2c1ccccn1 (stereo unspecified) | -3.2 | + | -4.1 | 1.3 | 4.8 | 1.6 | i | 0.0
Cc1nc2ccccc2c(=O)n1-c1cccc(NC(=O)c2cccs2)c1 | 7.3 | i | 11.8 | 0.1 | -10.7 | 0.1 | nt | nt
SMILES | Rtt109 Vps75 | Myeloid diff 2 | ABHD5 PLIN5 PPI | DAGLB inhibitor | Cardio protect | HGIII-sPLA2 inh | Myeloid diff | GFP autofluor
c1ccc(Cc2nn3c(Cn4nnc5ccccc54)nnc3s2)cc1 | 4.9 | i | -0.6 | -2.6 | 0.5 | -3.2 | i | 0.0
O=C(c1ccc(COc2ccc(F)cc2)o1)n1cc(Br)cn1 | -1.7 | i | -2.8 | 0.3 | 7.3 | -5.3 | nt | nt
c1ccc(-n2c(-c3cccs3)nc3nc4ccccc4nc32)cc1 | -4.6 | i | 2.3 | -3.4 | -1.0 | 13.7 | nt | nt
COc1cc(OC)cc(N(C(=O)CNC(=O)c2cccs2)C(C(=O)NCC2CCCO2)c2ccc(OC)c(OC)c2)c1 (stereo unspecified) | -2.2 | i | 0.7 | -0.3 | 0.6 | -1.8 | nt | nt
OCc1nnn(-c2cccc(C(F)(F)F)c2)c1CO | -24.1 | i | 1.8 | -4.9 | 8.7 | 4.8 | nt | nt
Cn1c(C(=O)NCC2CCCO2)cc2c(=O)[nH]c3ccccc3c21 (stereo unspecified) | 4.8 | i | 4.1 | -0.2 | 2.0 | -2.5 | i | 1.0
CCCCCC[N+](C)(C)CCSSCC[N+](C)(C)CCCCCC | 7.8 | i | -24.3 | -1.6 | 4.8 | -0.7 | nt | nt
NNc1nc2cccnc2n(CCNc2ncc(C(F)(F)F)cc2Cl)c1=O | -2.7 | i | -1.1 | -4.1 | 1.0 | 10.7 | i | 2.1
CC1(C)CC(=O)C2=C(C1)OC(N)=C(C#N)C2c1ccsc1 (stereo unspecified) | 5.0 | i | -5.1 | -2.3 | 8.3 | 3.3 | nt | nt
CN(C)/C=C1\N=C(c2cccnc2Oc2ccc(Cl)cc2)OC1=O | 1.0 | i | -2.5 | -0.3 | 7.9 | -48.9 | nt | nt
COc1ccc(CNC(=O)Nc2ccc3c(c2)N(C)C(=O)CS3)cc1 | 7.2 | i | 0.8 | -1.9 | 9.5 | -5.1 | nt | nt
CCCNC(=O)C1(C)CCN(Cc2ccc(C(=O)OCC)cc2)C1 (stereo unspecified) | nt | i | -3.7 | nt | -1.9 | -7.7 | nt | nt
Cn1c(=O)c2cc(S(=O)(=O)NC(Cc3ccccc3)C(=O)NCc3ccco3)ccc2n(C)c1=O (stereo unspecified) | -1.7 | i | 9.7 | 0.0 | 11.2 | -1.2 | i | 0.2
CC(NC(=O)C(=O)N1CCOCC1)C(c1cccs1)N1CCN(c2ccc(F)cc2)CC1 (stereo unspecified) | -3.2 | i | -3.6 | 0.8 | -4.2 | 7.2 | nt | nt
CCN(CC)C(=O)c1[nH]cnc1C(=O)Nc1cccc(Cl)c1 | -0.9 | i | -3.8 | -4.7 | -0.3 | 3.8 | nt | nt
O=[N+]([O-])c1ccccc1/C=C/CN1CCCCC1 | -6.9 | i | -0.3 | 1.0 | -1.0 | 5.2 | i | 0.0
